In all, about 190,000 compounds went through this assay and about 1,300 (0.68%) were called active. What follows is part of a selection rich in actives, with near analogues and random picks from the rest. A number with no mark means an inactive call. No stated cut-off is given here; in the data, active means inhibition above about 50%; inactive means the rest.
molecular target: Mannose-6-phosphate isomerase (Homo sapiens) (UniProt P34949); test: MPI inhibition at elevated mannose 6-phosphate – biochemical, fluorescence intensity, high mannose 6-phosphate, primary screen (AID 1220); settings: recombinant PMI enzyme, coupled fluorescence intensity; at 20 µM; stronger effect = higher value
Sequence (P34949 whole entry, looked up): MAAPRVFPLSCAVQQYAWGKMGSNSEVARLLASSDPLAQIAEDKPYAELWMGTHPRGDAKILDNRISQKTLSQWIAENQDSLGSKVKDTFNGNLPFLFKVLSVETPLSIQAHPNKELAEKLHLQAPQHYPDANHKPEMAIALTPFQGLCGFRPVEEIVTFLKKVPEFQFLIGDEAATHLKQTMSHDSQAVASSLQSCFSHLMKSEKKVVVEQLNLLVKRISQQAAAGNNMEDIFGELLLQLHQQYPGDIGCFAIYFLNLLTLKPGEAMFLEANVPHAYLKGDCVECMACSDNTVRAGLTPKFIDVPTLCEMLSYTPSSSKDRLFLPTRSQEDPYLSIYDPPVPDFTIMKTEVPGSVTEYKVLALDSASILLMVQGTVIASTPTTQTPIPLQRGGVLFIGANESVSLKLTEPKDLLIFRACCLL

Compound | inhibition
O=c1c2ccccc2c2ccccc2c(=O)n1-c1ccccc1 | -1.1%
COCc1ccc(CN2CCc3c([nH]c4ccccc34)C2C(C)(C)C)o1 (configuration not stated) | 14.1%
O=C(Cn1cncn1)NCCC(c1ccccc1)c1ccccc1 | 5.2%
Cc1ccc(S(=O)(=O)/N=C2/C=C(Sc3ncn[nH]3)C(=O)c3ccccc32)cc1 | 88.3% (active)
O=C(O)C1=C[C@@H](c2csc3ccccc23)C[C@@H](OCCCCO)O1 | 1.5%
O=C1CC(c2ccc(F)cc2)CC2=C1C=Nc1ccccc1N2 (configuration not stated) | -4.8%
Cc1ccc2n(n1)c(=O)c(Cc1ccccc1)c([O-])[n+]2-c1ccccc1 | 7.7%
O=C(O)CN1C(=O)/C(=C/c2ccsc2)SC1=S | -5.3%
COc1ccccc1Oc1ccc2c(c1)C(=O)N(c1ccc(Br)c3cccnc13)C2=O | 8.4%
O=C(N/N=C\c1c(O)ccc2ccccc12)c1ccc(S(=O)(=O)N2CCCCC2)cc1 | -8.7%
Cc1ccc(C)c(N2CCN(C(=O)CNS(=O)(=O)c3cccs3)CC2)c1 | -4.9%
CCOc1cc(N2CCOCC2)c(OCC)cc1NC(=O)CSc1ncccn1 | 50.6% (active)
CCCC(=O)NC(c1ccccc1Cl)c1c(O)ccc2ccccc12 (configuration not stated) | 13.4%
CC(=O)c1cc2c(cc1NC(=O)CCc1ccccc1)OCO2 | 0.5%
Cc1cc2cc(C=O)c(Cl)nc2cc1C | 58.2% (active)
CCOC(=O)N1CCN(S(=O)(=O)c2cccc3cccnc23)CC1 | -12.8%
CCOc1cc(NC(=S)NCC2CCCO2)c(OCC)cc1NC(=O)c1ccccc1 (configuration not stated) | 17.7%
CC(C)CCNC(=O)C(CC(C)C)N(Cc1ccc2c(c1)OCO2)C(=O)c1snc(C(N)=O)c1N (configuration not stated) | 51% (active)
Cc1ccc(C)c(N=Cc2cc3c(cc2[N+](=O)[O-])OCO3)c1 | 41.6%
Cc1ccc(O)c(C=Nc2cc(C)ccc2O)c1 | 23.3%
COc1ccc(NCc2cc3cc(OC)ccc3[nH]c2=O)cc1 | 30.7%

Compound | inhibition
CC1(C)Cc2ccccc2C(/C(=N/O)C(N)=O)=N1 | 5.1%
O=C(c1ccc(S(=O)(=O)N2CCCCC2)cc1)N1CCc2ccccc2C1 | 11.9%
CCCN1C(=O)/C(=C\C=C2\N(CC)c3ccccc3C2(C)C)SC1=S | 18.5%
Cc1ccc(N2C(N)=C(C#N)C(c3cccs3)C3=C2CC(C)(C)CC3=O)cc1 (configuration not stated) | 8.2%
O=C(/C=C/c1ccco1)Nc1nc(-c2ccccn2)cs1 | 25.9%
COc1ccc(CC(=O)NC2CC(C)(C)NC(C)(C)C2)cc1 | -9%
Cc1nccn1Cc1cccc2ccccc12 | -0.7%
O=C(NC(=S)Nc1cccc2ncccc12)c1ccco1 | 7.2%
COc1cc(O)c(C(C)=O)cc1OC | -17%
S=C(Nc1cccc2ccccc12)N1CCN(c2ncccn2)CC1 | 33.6%
CCOC(=O)c1ccc(NC(=S)N(CCN2CCCCCC2)Cc2cccs2)cc1 | 2.9%
CC(NC(=O)C1CCCN(S(=O)(=O)c2cnc[nH]2)C1)c1ccccc1 (configuration not stated) | -0.1%
CN(C)/C=C1/Oc2c(ccc3ccccc23)C1=O | 59.2% (active)
CCOC(=O)c1c(C)oc2c1c(C(c1ccncc1)N1CCOCC1)c(O)c1ccccc12 (configuration not stated) | 10.8%
CN(C)c1ccc(C(=O)/C=C/c2ccco2)cc1 | 38.7%
CCn1nc(C)c(C(=O)Nc2cc(Oc3ccc(Cl)cc3)cc([N+](=O)[O-])c2)c1C | 4.3%
O=c1c2[nH]c3ccccc3c2ncn1Cc1ccccn1 | 1.8%
CCCCCCOC1(c2ccccc2)OC(=O)c2ccccc21 (configuration not stated) | 11.5%
NC(=O)c1c(NC(=O)c2cc3ccccc3o2)sc2c1CCC2 | 2.2%
c1ccc2c3c(cc(N4CCOCC4)c2c1)OC1(N2CCOCC2)CCCCC1O3 (configuration not stated) | 60.5% (active)
CCOC(=O)c1c(-c2ccccc2)csc1NC(=S)N(CC)CC | 14.7%

Compound | inhibition
Cc1ccc(C(=O)ONc2ccc(N=NC(=O)c3ccccc3O)cc2)cc1 | -5.4%
COc1ccc(N2CSC3=C(C#N)C(c4cc(OC)c(OC)cc4OC)CC(=O)N3C2)c(OC)c1 (configuration not stated) | 36.9%
OCc1ccc(O)c2ncccc12 | 28.8%
CC(C)CC(=O)OCc1cn(-c2ccccc2)nn1 | -8.7%
COc1ccc(NC(=O)NS(=O)(=O)c2ccc(C)cc2)c(OC)c1 | 57.2% (active)
Cc1ccc(C2C(C#N)=C(N)N(c3cccnc3)C3=C2C(=O)CCC3)s1 (configuration not stated) | 56.7% (active)
COc1ccc(S(=O)(=O)NC(CC(=O)NCC2CCCO2)c2ccco2)cc1 (configuration not stated) | 8%
COCc1ccc(O)c2ncccc12 | 22.6%
Cc1ccc(C(=O)c2c[nH]cc2-c2ccccc2)cc1 | 4.1%
O=C(Nc1ccccc1N1CCOCC1)C1Cc2ccccc2CN1C(=O)c1ccco1 (configuration not stated) | -3.5%
CC(C)C(=O)Nc1ccc(C(=O)N2CCCCCC2)cc1 | -8.1%
Cc1ccc(-n2ncc(C#N)c2/N=C/N2CCOCC2)cc1 | 14.1%
CCN(CC)c1ccc(/C=N/N2CCN(Cc3ccccc3)CC2)c(O)c1 | 53% (active)
CCN(CC)S(=O)(=O)c1cc(-c2nnc(-c3ccc(Br)cc3)o2)ccc1Cl | 3.4%
Cc1nn(-c2ccccn2)c2c1C(c1ccccn1)C1=C(CCCC1=O)N2 (configuration not stated) | 0.2%
Brc1ccc(-c2nc(-c3ccccn3)no2)o1 | -1.3%
COCCn1c(N)c(C(=O)Nc2sc3c(c2C(=O)OC)CCCC3)c2nc3ccccc3nc21 | 11.1%
CCOc1cc(NC(=S)Nc2ccc(Cl)cc2)c(OCC)cc1NC(C)=O | 55.9% (active)
COc1cc2c(C#N)c(N3CCN(C)CC3)nc(N)c2c(N)n1 | 34.6%
CN1c2ccccc2N(C)C1c1c(O)ccc2ccccc12 | 55.3% (active)

— PubChem BioAssay AID1220 (Sanford-Burnham Center for Chemical Genomics, 2008)
